Values joined by “and” are separate entries in the source; they are usually repeats but may differ in a detail not shown here. Equal values may be shown once. About 2,700 (0.93%) of roughly 290,000 compounds were called active. The entries come from a sample that favours actives as a whole. A number with no mark means an inactive call.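 Rule for the calls: active = inhibition above the screen-wide mean plus 3 SD, computed separately per campaign (cut at about 16% in these data); inactive = the rest.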
test system: Heat shock protein HSP 90 (rabbit reticulocyte lysate; luciferase refolding); assay: HSP90 inhibitors, primary screen, cell lysate, luminescence (AID 1789); conditions: 3 h, at 5.6 µM, stronger effect = higher value;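 note: 0% = DMSO wells and 100% = 60 µM geldanamycin wells; inhibitors lower the luminescence because luciferase stays unfolded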

Row | Structure (SMILES) | inhibition
1 | O=c1oc2ccccc2cc1-c1csc(Nc2ccc(O)cc2)n1 | -2.38%
2 | CCc1nc(SCC(=O)Nc2ccccc2OC)n[nH]1 | 37.9% (active)
3 | O=C(/C=C/c1cccc([N+](=O)[O-])c1)N1CCN(Cc2ccccc2)CC1 | -2.98%
4 | Cc1ccc(-c2nnc(-c3ccc(NC(=O)c4cccs4)cc3)o2)cc1 | -1.94%
5 | CS(=O)(=O)c1sc2nc(-c3ccccc3)cc(-c3ccccc3)c2c1N | 0.41%
6 | COc1ccc(C(C)NC(=O)C2CCCC2)cc1 (stereo not given) | -1.94%
7 | C/C(=N\NC(=S)NC1CCCCC1)c1ccc(C)o1 | 19.9% (active)
8 | Cc1ccc(C(=O)COC(=O)c2cccc(N3C(=O)c4c(C)nc5ccccc5c4C3=O)c2)cc1C | 21.8% (active)
9 | CCc1nc(N2CCN(C(C)=O)CC2)c2c3c(sc2n1)CCCC3 | 0.58%
10 | COc1ccc(N(CC(=O)NCC2CCCO2)C(=O)CCC(=O)Nc2nccs2)c(OC)c1 (stereo not given) | 1.16%
11 | O=Cc1c(Nc2ccccc2Cl)nc2ccccn2c1=O | 0.05%
12 | Cn1c(-c2ccco2)nc2cc3ccccc3cc21 | 37.7% (active)
13 | O=C(C1CCC(=O)N(C2CC2)C1)N1CCN(c2ccc(Cl)cc2)CC1 (stereo not given) | 0.69%
14 | COc1ccc2[nH]c(=O)c(CN(Cc3cccnc3)S(=O)(=O)c3ccccc3F)cc2c1 | 1.17%
15 | C=CCOc1c(Br)cc(/C=N\n2nnnc2N)cc1OC | 6.06%
16 | CCOC(=O)c1ccccc1NS(=O)(=O)c1c(C)nc2sccn2c1=O | -1.63%
17 | Cc1cc(C(=O)COC(=O)C2CC2)c(C)n1-c1ccc(F)cc1 | 84.2% (active)
18 | CCOC(=O)CSc1nc2ccc(C)cc2n2cnnc12 | -0.11%
19 | Cc1cccc(C(=O)NCCCN(C)CCCNC(=O)c2cccc(C)c2)c1 | -1.31%
20 | Cc1ccc(C(=O)CSc2ccccc2C(=O)O)cc1 | 23.8% (active)
21 | COc1cccc(/C=C/c2ccc3ccccc3n2)c1OC(C)=O | 26.1% (active)
22 | CCCCCc1ccc(-c2cn(Cc3ccc4ccccc4c3)nn2)cc1 | -4.93%
23 | COc1cc(SC)ccc1C(=O)Nc1cc(C)ccn1 | 12.1%
24 | O=C1CCC([N+](=O)[O-])C(c2ccccc2Br)N1 (stereo not given) | 78.7% (active)

Row | Structure (SMILES) | inhibition
25 | Cc1n[nH]c(C)c1S(=O)(=O)N1CCCC(C(=O)Nc2ccc(Br)cc2)C1 (stereo not given) | -0.76%
26 | O=C(NC(=O)N1CCOCC1)c1ccccc1 | 0.55%
27 | O=C(O)c1ccc(N=NN2CCOCC2)cc1 | 20.6% (active)
28 | CCCCNC(=S)NNC(=O)c1cc(C)on1 | -1.37%
29 | Cc1nc(NC(=O)c2cccc(Cl)c2)sc1-c1csc(Nc2cccc(Cl)c2)n1 | 67.3% (active)
30 | Cc1cccc(C(=O)OC(C)CN2CCCC2)c1 (stereo not given) | 0.74%
31 | CCOC(=O)CSc1nc2ccc(C)cc2[nH]1 | 1.44%
32 | Cc1ccc(NC(=O)Cn2nc(C)c3ccccc3c2=O)c(C)c1 | -0.05%
33 | CCOc1ccc(OCc2ccc(C(=O)Nc3cccc(C)n3)o2)cc1 | 16.8% (active)
34 | Nc1nnnn1/N=C/c1cccc(Br)c1 | -1.72%
35 | Cc1ccc2c(C)c(C(=O)N(C)CCC3CCCCO3)oc2c1C (stereo not given) | -5.53%
36 | O=S(=O)(Nc1ccccc1Cl)c1cccc2nsnc12 | -0.91%
37 | CC(=O)N1CCN(CC(C)(C)NS(=O)(=O)c2ccc(C)cc2)CC1 | -0.75%
38 | CCOc1cc2ccccc2cc1C(=O)Nc1ccccn1 | -0.82%
39 | O=C(Oc1cccc(C(=S)N2CCOCC2)c1)c1cccc(Cl)c1 | -2.58%
40 | CCc1nnc(NC(=O)CCC(=O)N2CCN(c3cc(C)ccc3C)CC2)s1 | -1.11%
41 | O=C(OCCN=C1NS(=O)(=O)c2ccccc21)c1cccc([N+](=O)[O-])c1 | -0.96%
42 | COc1ccc(C(C(=O)NC2CCCC2)N(CCCO)C(=O)Cn2nnc(-c3ccc(C)o3)n2)cc1 (stereo not given) | -2.61%
43 | COc1ccc2c(c1)C(NS(=O)(=O)OCC(Cl)(Cl)Cl)CCC2 (stereo not given) | -3.42%
44 | CCCOc1cccc(C(=O)NCCCNC(=O)c2cccnc2)c1 | 3.77%
45 | COc1ccc(OCCCC(=O)NCCc2ccccc2)cc1 | -4.96%
46 | Cc1ccc2c(cnn2C(=O)CCC(=O)NC2CCCC2)c1 | -3.9%
47 | COc1ccc(NC(=O)c2ccco2)cc1NC(=O)c1ccc(C#N)cc1F | -0.59%
48 | CC(C)CNC(=O)CC(c1ccccc1)c1c(O)ccc2ccccc12 (stereo not given) | -0.94%

Row | Structure (SMILES) | inhibition
49 | CCCc1nc2ccccc2c(C(=O)OCC(=O)c2ccc3c(c2)NC(=O)CO3)c1CC | 10.5%
50 | COc1ccc(-c2cn3ccc(C)cc3n2)cc1 | 61.9% (active)
51 | O=C(OC1CCOC1=O)c1ccc(-c2nc3ccccc3s2)s1 (stereo not given) | 35.8% (active)
52 | Cc1ccc(S(=O)(=O)NCC(=O)N2CCOCCOCCOCCOCC2)cc1 | -3.1%
53 | O=C(COc1nsnc1N1CCOCC1)Nc1ccccc1Cl | -3.12%
54 | CC(C)(C)Nc1nc(-c2ccccn2)nc2ccccc12 | -0.49%
55 | CCCCCCC(=O)Nc1nc(C)c(-c2csc(Nc3cccc(OC)c3)n2)s1 | 0.02%
56 | CCSc1nnc(SCC(=O)NNC(=O)c2ccccc2F)s1 | -3.94%
57 | COc1ccccc1C(=O)Nc1cccc(C(=O)N2CCOCC2)c1 | -1.04%
58 | COc1ccc(C(=O)NC2CCN(C(=S)Nc3ccccc3)CC2)cc1 | 3.9%
59 | CCCCCc1ccc(-c2ccc(C(=O)O)cc2)nc1 | 61.1% (active)
60 | O=c1c2ccccc2nc(N/N=C/c2ccccc2)n1O | -0.57%
61 | CC1CC(C)CN(CCCNC(=O)Cn2ncc3c([nH]c4ccccc43)c2=O)C1 (stereo not given) | 2.52%
62 | Cc1ccc2cc(/C=N/Nc3ccc(C(=O)O)cc3)c(Cl)nc2c1 | 1.97%
63 | C=C(C)COc1ccc(-c2ncncc2-c2ccc(OC)cc2)c(O)c1 | 3.58%
64 | O=C(c1ccc(Br)o1)N1CCN(CCOc2ccccc2)CC1 | -4.13%
65 | CC(NC(=O)c1ccco1)c1ccc2c(c1)OCO2 (stereo not given) | -2.76%
66 | O=C(Cn1c[n+](CC(=O)c2ccc([N+](=O)[O-])cc2)cn1)c1ccc([N+](=O)[O-])cc1 | 17.4% (active) and 20.8% (active)
67 | Cc1ccc(NC(=O)C(CC(=O)O)C2CCCO2)c(C)c1 (stereo not given) | -2.07%
68 | Cc1csc(NC(=O)CSc2nc(=O)cc(N)n2-c2ccc(F)cc2)n1 | -4.86%
69 | CCOC(=O)c1ccc(NC(=O)c2ccc(NC(=O)C3CCCO3)cc2)cc1 (stereo not given) | -2.21%
70 | COc1ccccc1NC(=O)CN(c1ccccc1OC)S(=O)(=O)c1ccccc1 | 0.43%
71 | O=C(C1CCC1)N1CCN(c2ccccc2)CC1 | -0.73%
72 | COc1ccc(-n2nnnc2-c2nc3ccccc3s2)cc1 | 19.1% (active)

Row | Structure (SMILES) | inhibition
73 | Cc1cccc(NC(=O)c2cccc(C(=O)Nc3cccc(C)c3C)n2)c1C | -2.8%
74 | O=C(CN1C(=O)COc2ccc(Cl)cc21)N1CCOCC1 | 4.17%
75 | CCOC(=O)C1=C(CCc2ccccc2)NC(=O)NC1c1ccc2ccccc2c1 (stereo not given) | 2.66%
76 | COc1ccc(-c2cn3cccnc3n2)cc1 | 0%
77 | COCc1cc(=O)[nH]c(-c2ccc(C(F)(F)F)cc2)n1 | -1.15%
78 | O=C(NCc1cccnc1)c1ccccc1NC(=O)c1c(F)cccc1F | -0.75%
79 | COc1ccc(Sc2nc(-c3ccccc3)ncc2OC)cc1 | -2.08%
80 | COc1ccc(Cl)cc1NC(=O)Cn1nc(-c2ccc(C)cc2)n(C)c1=S | 17.9% (active)
81 | CC(C)Cc1nnc(NC(=O)CN2C(=O)NC3(CCCCC3)C2=O)s1 | -3.19%
82 | COc1ccc(-c2cn3ccsc3n2)cc1 | 6.4%
83 | CCOc1ccc(OCc2cccc(C(=O)N(CC)CC)c2)cc1 | 19.7% (active)
84 | Cc1cccc(NC(=O)Nc2ccc3c(c2)OCO3)n1 | -5.1%
85 | Cc1nc2ccc(C(=O)O)cc2[nH]1 | 31.3% (active)
86 | CCN(C(=O)c1cc([N+](=O)[O-])ccc1NCc1cccnc1)c1ccccc1 | -2.39%
87 | Cc1ccc(Sc2cc(C(=O)c3ccccc3C(=O)O)ccc2[N+](=O)[O-])cc1 | -2.36%
88 | Cc1cc(=O)oc2cc(OC(C)C(=O)NCCc3ccc(S(N)(=O)=O)cc3)ccc12 (stereo not given) | -1.68%
89 | Nc1ccccc1SC(C[N+](=O)[O-])c1ccccc1 (stereo not given) | -4.32%
90 | CCOc1ccc(NC(=O)[C@H](C)NC(=O)C2CC(=O)N(c3ccc(OC)cc3)C2)cc1 (stereo not given in full) | 2.77%
91 | Cc1ccc(-c2noc(CNC(=O)c3ccoc3C)n2)cc1 | 4.35%
92 | Cc1c(NC(=O)c2c([N+](=O)[O-])cnn2C)c(=O)n(-c2ccccc2)n1C | 0.17%
93 | Cc1cc(N=Nc2ccc3ccccc3c2)ccc1O | -3.33%
94 | O=C(Nc1ccc(Cl)cc1)c1cccc(OC(=S)N2CCOCC2)c1 | -7.8%
95 | CC1CN(C(=S)SCC(=O)c2ccccc2)CC(C)O1 (stereo not given) | 1.9%

Reference: PubChem BioAssay AID1789 (The Scripps Research Institute Molecular Screening Center, 2009)
